# Data reported in PubChem BioAssay.
# Values joined by “and” are separate entries in the source; they are usually repeats but may differ in a detail not shown here. Equal values may be shown once. Results filed as inconclusive are left out. Active and inactive are the calls of the source. Cut-off read from the data, not from the text of the source, unless noted: active = inhibition above about 80%; inactive = the rest.
# How the values were obtained:
# [1] = JHH-DIPG-1 glioma cell viability, MIPE5.0 library, CellTiter-Glo luminescence, qHTS (AID 1347067; cut-off not given, nearly all actives have AC50 up to about 26 µM;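 note: cells exposed to compound for 48 hours before readout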); details: JHH-DIPG-1 glioma viability, CellTiter-Glo ATP luminescence
# [2] = SU-DIPG-XXV glioma cell viability, MIPE5.0 library, qHTS (AID 1347068; cut-off not given, nearly all actives have IC50 up to about 30 µM;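 for IC50: cells exposed to compound for 48 hours before viability readout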)
# [3] = sensitizers of A549 cells to miR-34 induction, primary screen, imaging, A549 dox-inducible miR-34, nuclei and caspase counts (AID 1347080;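 active = compounds whose cell count with miR-34 switched on is under 0.7 times the count with it off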); details: A549 miR-34 inducible, Hoechst nuclei count, 48 h
# [4] = survival rescue of mitochondrial mutant cells in low glucose, primary screen, MELAS cybrids, Rieske KO mouse fibroblasts, CellTiter-Glo (AID 1508586;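 active = mean z-score across replicates of 1.96 or higher in either the MELAS or the Rieske mutant cell line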;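 note: z relative to plate mean and SD of compound and empty wells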)
# [5] = LFS_MB_P medulloblastoma growth inhibition, cell-based, chromothripsis tumors, cisplatin or BGB combos (AID 1671449); details: LFS_MB_P medulloblastoma cells;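 note: cells exposed for 96 hours; 0% = vehicle DMSO and 100% = killing by high DMSO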
# [6] = HDN33 neuroblastoma growth inhibition, cell-based, chromothripsis tumors, cisplatin or BGB combos (AID 1671450); details: HDN33 neuroblastoma cells, stronger effect = higher value;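 note: cells exposed to compound for four days; 0% = vehicle DMSO and 100% = cell killing by high DMSO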
# [7] = ICB984 medulloblastoma cell growth inhibition, synergistic combos for chromothripsis tumors, cisplatin or BGB combos (AID 1671451; call rule not given here;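 note: cells exposed for 96 hours before readout; 0% = vehicle DMSO and 100% = killing by high DMSO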); details: ICB984 medulloblastoma cells, drug combinations, stronger effect = higher value
# [8] = LFS_MB_1R medulloblastoma cell growth inhibition, synergistic combos for chromothripsis tumors, cisplatin or BGB combos (AID 1671452); details: LFS_MB_1R medulloblastoma cells, stronger effect = higher value;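 note: cells exposed for 96 hours before readout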
# [9] = HTB85 osteosarcoma cell growth inhibition, synergistic combos for chromothripsis tumors, BGB or cisplatin IC20 combos (AID 1671453); details: HTB85 osteosarcoma cells, drug combinations, stronger effect = higher value;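 note: cells exposed for 96 hours before readout; 0% = vehicle DMSO and 100% = high DMSO killing control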
# [10] = CRL2098 osteosarcoma cell growth inhibition, synergistic combos for chromothripsis tumors, BGB or cisplatin IC20 combos (AID 1671454); details: CRL2098 osteosarcoma cells, drug combinations, stronger effect = higher value;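 note: cells exposed for 96 h before readout; 0% = vehicle DMSO and 100% = killing by high DMSO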
# [11] = HD-MB03 medulloblastoma cell growth inhibition, synergistic combos for chromothripsis tumors, BGB or cisplatin IC20 combos (AID 1671455; in the data active = inhibition above about 83%;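 note: 0% = vehicle DMSO and 100% = high DMSO as cytotoxic control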); details: HD-MB03 medulloblastoma cells, stronger effect = higher value
# [12] = UWB1.289 ovarian carcinoma cell growth inhibition, synergistic combos for chromothripsis tumors, BGB or cisplatin combos (AID 1671456); details: UWB1.289 ovarian carcinoma cells, stronger effect = higher value;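 note: cells exposed to compound for four days; 0% = vehicle DMSO and 100% = killing by high DMSO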
# [13] = LFS_MB_2R medulloblastoma cell growth inhibition, synergistic combos for chromothripsis tumors, cisplatin combos (AID 1671457); details: LFS_MB_2R medulloblastoma cells, stronger effect = higher value;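 note: cells exposed to compound for four days before readout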
# [14] = MDA-MB-436 breast carcinoma cell growth inhibition, synergistic combos for chromothripsis tumors, BGB or cisplatin combos (AID 1671458; call rule not given here;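 note: cells exposed for 96 hours; 0% = vehicle DMSO and 100% = killing by high DMSO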); details: MDA-MB-436 breast carcinoma growth inhibition, drug combinations, stronger effect = higher value
# [15] = UWB1.289_BRCA1 ovarian cancer growth, cell-based, BGB or cisplatin combinations (AID 1671459); details: UWB1.289 BRCA1 ovarian carcinoma, drug combinations, stronger effect = higher value
# [16] = human astrocyte viability loss, single and combined drugs, cytotoxicity control for chromothriptic childhood tumor combination screen, cell-based, BGB or cisplatin IC20 combos (AID 1671460); details: Human astrocytes, drug combinations, stronger effect = higher value;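 note: cells exposed to compounds for 96 hours before viability readout; 0% = vehicle and 100% = killing control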
# [17] = growth inhibition of BT084 medulloblastoma cells, cell-based, ICGC_MB145, cisplatin and BGB IC40 combos (AID 1671461); details: drug combinations, stronger effect = higher value;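 note: cells exposed to drugs for 96 hours; 0% = vehicle DMSO and 100% = high DMSO full killing control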
# [18] = growth inhibition of RCMB18 medulloblastoma cells, cell-based, cisplatin and BGB IC40 combos (AID 1671462); details: stronger effect = higher value;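 note: cells exposed to compound for four days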
# [19] = growth inhibition of CRL1545 osteosarcoma cells, cell-based, cisplatin and BGB IC20 combos (AID 1671464); details: stronger effect = higher value;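 note: cells exposed to compound for 96 hours before readout; 0% = vehicle DMSO and 100% = high DMSO killing control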
# [20] = measured here: combination with BGB IC40, at 0.05 µM
# [21] = measured here: with BGB IC20 combination, at 0.5 µM
# [22] = measured here: with cisplatin IC20 combination, at 0.5 µM
# [23] = measured here: combination with cisplatin, at 0.5 µM
# [24] = measured here: combination with cisplatin, at 5 µM
smiles,measurement,setting,value
Nc1nc(F)nc2c1ncn2C1OC(COP(=O)(O)O)C(O)C1O (stereo not drawn),outcome,[1],inactive
same,outcome,[2],inactive
same,fold change,"[3]; stronger effect = lower value, cell number ratio, induced over uninduced",0.831 (inactive)
same,fold change,[3]; measured here: relative caspase fold change +Dox/-Dox,1.44
same,cell count,"[3]; measured here: total cells with miR-34 induction, stronger effect = lower value",1120
same,cell count,[3]; measured here: total cells without miR-34 induction,1350
same,z-score,"[4]; MELAS cybrid survival, CellTiter-Glo 48 h, stronger effect = higher value",1.34 (inactive)
same,z-score,"[4]; Rieske KO mouse fibroblast survival, CellTiter-Glo 72 h",0.326
same,inhibition,"[5]; at 0.5 µM, stronger effect = higher value",-6.1% (inactive) and -16% (inactive)
same,inhibition,"[5]; measured here: combination with BGB IC20, at 0.005 µM",-22.8% and 0.183%
same,inhibition,"[5]; measured here: combination with BGB IC40, at 0.005 µM",-34.6% and 88.8%
same,inhibition,[5]; [20],-38.1% and -2.46%
same,inhibition,"[5]; measured here: combination with cisplatin, at 0.5 µM, stronger effect = higher value",-18.5% and -25%
same,inhibition,"[5]; measured here: combination with cisplatin, at 5 µM, stronger effect = higher value",-36% and -9.03%
same,inhibition,"[6]; BGB combo, at 5 µM",8.47% and 22.7%
same,inhibition,[6]; at 0.5 µM,-18.9% (inactive) and 5.11% (inactive)
same,inhibition,"[6]; cisplatin combo, at 5 µM",34% and 24.2%
same,inhibition,[6]; [21],-23% and -1.08%
same,inhibition,[6]; [22],-13.9% and 12.9%
same,inhibition,"[6]; single agent, at 5 µM",32.2% and 15.4%
same,inhibition,"[7]; BGB IC20 combo, at 0.005 µM",-19.2% and -1.57%
same,inhibition,"[7]; BGB IC40 combo, at 0.005 µM",-13.6% and -18.3%
same,inhibition,"[7]; BGB IC40 combo, at 0.05 µM",-31.2% and -1.01%
same,inhibition,[7]; at 0.5 µM,-29.2% (inactive) and -28.4% (inactive)
same,inhibition,"[7]; cisplatin combo, at 0.05 µM",-35.9% and -6.12%
same,inhibition,"[7]; cisplatin combo, at 0.5 µM",-20.9% and -39.7%
same,inhibition,"[7]; cisplatin combo, at 5 µM",-37.1% and 11.4%
same,inhibition,"[7]; measured here: 5 uM single agent, at 5 µM",0.546% and -0.896%
same,inhibition,[8]; at 0.5 µM,-6.95% (inactive) and -19.6% (inactive)
same,inhibition,[8]; [20],-26.6% and -4.09%
same,inhibition,[8]; [23],-0.649% and -47.1%
same,inhibition,[8]; [24],-27.4% and 0.798%
same,inhibition,[9]; at 0.5 µM,-3.37% (inactive) and -4.43% (inactive)
same,inhibition,"[9]; measured here: with BGB IC20, at 0.5 µM",-4.86% and 13.2%
same,inhibition,"[9]; measured here: with BGB IC20, at 5 µM",45.3% and 42.7%
same,inhibition,"[9]; measured here: with cisplatin IC20, at 0.5 µM",-6.04% and -18.8%
same,inhibition,"[9]; measured here: with cisplatin IC20, at 5 µM",12.2% and 45.7%
same,inhibition,"[9]; single agent, at 5 µM",36% and 50.6%
same,inhibition,[10]; at 0.5 µM,89.7% (active) and 91.2% (active)
same,inhibition,"[10]; measured here: combination with BGB at IC20, at 0.5 µM",89.6% and 91.3%
same,inhibition,"[10]; measured here: combination with cisplatin at IC20, at 0.5 µM",88.8% and 92.6%
same,inhibition,[11]; at 0.5 µM,-9.66% (inactive) and -9.92% (inactive)
same,inhibition,"[11]; measured here: combo with BGB at IC20, at 0.5 µM",-18.1% and -5.96%
same,inhibition,"[11]; measured here: combo with cisplatin at IC20, at 0.5 µM",-7.22% and -17%
same,inhibition,[12]; at 0.5 µM,0.55% (inactive) and 0.43% (inactive)
same,inhibition,"[12]; measured here: inhibition with BGB combination, at 0.05 µM",-14.7% and -18.8%
same,inhibition,"[12]; measured here: inhibition with cisplatin combination, at 0.05 µM",7.04% and -2.8%
same,inhibition,[13]; at 0.5 µM,-15.7% (inactive) and -21.8% (inactive)
same,inhibition,[13]; [23],-20.2% and -35.8%
same,inhibition,[13]; [24],-11.6% and -19.4%
same,inhibition,[14]; at 0.5 µM,-9.15% (inactive) and -15.9% (inactive)
same,inhibition,"[14]; measured here: BGB combination, at 0.5 µM",-8.11% and -21.9%
same,inhibition,"[14]; measured here: BGB combination, at 5 µM",-2.69% and -3.01%
same,inhibition,"[14]; measured here: cisplatin combination, at 0.5 µM",-21.1% and -19.1%
same,inhibition,"[14]; measured here: cisplatin combination, at 5 µM",-5.75% and -5.25%
same,inhibition,"[15]; BGB combination, concentration series, at 5 µM",11.6% and 15.8%
same,inhibition,[15]; at 0.5 µM,-0.02% (inactive) and -0.87% (inactive)
same,inhibition,"[15]; cisplatin combination, concentration series, at 5 µM",11.9% and 23.4%
same,inhibition,[16]; at 0.5 µM,1.35% (inactive) and 3.3% (inactive)
same,inhibition,"[16]; measured here: combo with BGB IC20, at 0.5 µM",-1.03% and 7.99%
same,inhibition,"[16]; measured here: combo with cisplatin IC20, at 0.5 µM",-5.99% and 1.9%
same,inhibition,[17]; at 0.5 µM,-11.5% (inactive) and -3.83% (inactive)
same,inhibition,"[17]; cisplatin combination, at 0.5 µM",-36% and -5.18%
same,inhibition,"[17]; cisplatin combination, at 5 µM",4.67% and -96.3%
same,inhibition,"[17]; measured here: BGB IC40 combination 0.05 uM, at 0.05 µM",-40.8% and -7.89%
same,inhibition,"[17]; single agent, at 5 µM",-1.22% and 8.96%
same,inhibition,[18]; at 0.5 µM,-12.8% (inactive) and -10.2% (inactive)
same,inhibition,"[18]; cisplatin combo, at 5 µM",18.6% and -15.8%
same,inhibition,"[18]; measured here: BGB IC40 combination, at 0.05 µM",-56.2% and -25.6%
same,inhibition,[18]; [23],24.5% and -1.4%
same,inhibition,"[18]; single agent, at 5 µM",-15.5% and 3.22%
same,inhibition,[19]; at 0.5 µM,-20.4% (inactive) and 8.11% (inactive)
same,inhibition,[19]; [21],-8.22% and 10.3%
same,inhibition,[19]; [22],-28.6% and 5.54%
same,inhibition,"[19]; single agent, at 0.05 µM",18.9% and -12.8%
same,inhibition,"[19]; single agent, at 5 µM",-12.4% and -14.9%
CC(=O)O/N=C1\C(=O)N(Cc2cc(Cl)ccc2Cl)c2ccc(Cl)cc21,AC50,[1],23.5 µM (active)
same,IC50,[2],8.33 µM (active)
